This passage reports growth inhibition results from PubChem BioAssay (NCI).

The panel holds about 79,000 compounds, 15% with a hit somewhere; the sample as a whole holds those more often. A number with no mark means an inactive call. Activity calls are given as the source filed them. No stated cut-off is given here; in the data, active means growth inhibition above about 70%; inactive means the rest.

The first test in a line: NCI Yeast Anticancer Drug Screen. Data for the mgt1 strain (AID 153). Conditions: S. cerevisiae mgt1 mutant growth inhibition; at 11.0 µM; stronger effect = higher value. The essentials: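 Yeast mgt1 strain (DNA repair/cell-cycle alteration panel) exposed to compounds; growth inhibition measured relative to vehicle-treated controls.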
With `CNC(=O)OCc1c(COC(=O)NC)c(C)n(-c2ccc(Cl)c(Cl)c2)c1C`, the growth inhibition was -14%.
With `O=C(O)/C=C\C(=O)NNc1ccc(Br)cc1`, the growth inhibition is 99% (active).
On to `S=c1[nH]nc(Cc2ccccc2)c(=S)[nH]1`, for which the growth inhibition is 83% (active).
With `COc1ccc2nc3cccc([N+](=O)[O-])c3c(NCCCO)c2c1`, the growth inhibition is 92% (active).
The same measure, in the same setting: the result for `CCN(CC)CCSc1c2ccccc2nc2cc(NCC(=O)Nc3ccccc3-c3ccccc3NC(=O)CNc3ccc4c(SCCN(CC)CC)c5ccccc5nc4c3)ccc12` reads 19%.
Take `Cc1ccc(N(C=O)c2c([N+](=O)[O-])cc([N+](=O)[O-])c3c2=[N+]([O-])CN=3)cc1`: the growth inhibition is 52%.
In the case of `COc1ccc(C(=O)OCCc2ccccc2)cc1`, the growth inhibition was -3%.
For `COc1ccc(C(=O)NCCN(C)C)c2nc3ccccc3cc12`, the growth inhibition is 14%.
On the same count and under the same terms, the result for `NCC(O)CSCc1ccc(Cl)cc1` (configuration not stated) reads -2%; that for `O=C(/C(=C/c1ccccc1)CBr)c1ccccc1`, 49%.
For `O=C(Cc1ccccc1F)NC1=C(Cl)C(=O)c2ccccc2C1=O`, the growth inhibition is 8%.
In the case of `Cc1cccc(N2CCN(C(=O)/C(=C/c3ccccc3)NC(=O)c3ccccc3)CC2)c1`, the growth inhibition was 0%.
As for `c1cc(Nc2ccc3c(c2)OCO3)c2cc(C3CCCCC3)ccc2n1`, the growth inhibition is -3%.
`COc1cc(NCCCCCNC(C)C)c2ncccc2c1Cl`: the growth inhibition was 1%.
On the same count and under the same terms, the result for `COc1ccc2cc(CN3CCC(C4CCN(Cc5ccc6cc(OC)ccc6c5)CC4)CC3)ccc2c1` reads 0%; that for `CC(=O)O/N=C/c1c2ccccc2cc2ccccc12`, -1%.
Take `CC[C@@]1(OC(=O)CN(C)C)C(=O)OCc2c1cc1n(c2=O)Cc2cc3ccccc3nc2-1`: the growth inhibition is 32%.
As for `CCCCCCC(CCl)c1sc(-c2csc(CCNC(=O)OC(C)(C)C)n2)nc1C(=O)OC` (configuration not stated), the growth inhibition is -6%.
Turning to `O=C1C(Br)=CC(Br)(Br)C=C1Br`, the growth inhibition is 58%.

Staying with this test, now noted: S. cerevisiae mgt1 mutant growth inhibition; at 33.0 µM; stronger effect = higher value.
On to `CNC(=O)OCc1c(COC(=O)NC)c(C)n(-c2ccc(Cl)c(Cl)c2)c1C`, for which the growth inhibition was 98% (active).
On the same count and under the same terms, the result for `O=C(O)/C=C\C(=O)NNc1ccc(Br)cc1` reads 99% (active); that for `S=c1[nH]nc(Cc2ccccc2)c(=S)[nH]1`, 97% (active).
With `COc1ccc2nc3cccc([N+](=O)[O-])c3c(NCCCO)c2c1`, the growth inhibition is 96% (active).
Consider `CCN(CC)CCSc1c2ccccc2nc2cc(NCC(=O)Nc3ccccc3-c3ccccc3NC(=O)CNc3ccc4c(SCCN(CC)CC)c5ccccc5nc4c3)ccc12`, for which the growth inhibition is 85% (active).
Take `Cc1ccc(N(C=O)c2c([N+](=O)[O-])cc([N+](=O)[O-])c3c2=[N+]([O-])CN=3)cc1`: the growth inhibition is 96% (active).
Still for that read-out and setting: next, `COc1ccc(C(=O)OCCc2ccccc2)cc1`: -5%.
For the compound `COc1ccc(C(=O)NCCN(C)C)c2nc3ccccc3cc12`, the growth inhibition was 17%.
The same measure, in the same setting: next, `NCC(O)CSCc1ccc(Cl)cc1` (configuration not stated): 0%; `O=C(/C(=C/c1ccccc1)CBr)c1ccccc1`: 95% (active); `O=C(Cc1ccccc1F)NC1=C(Cl)C(=O)c2ccccc2C1=O`: 3%.
`Cc1cccc(N2CCN(C(=O)/C(=C/c3ccccc3)NC(=O)c3ccccc3)CC2)c1`: the growth inhibition is 44%.
On the same count and under the same terms, next, `c1cc(Nc2ccc3c(c2)OCO3)c2cc(C3CCCCC3)ccc2n1`: -6%; `COc1cc(NCCCCCNC(C)C)c2ncccc2c1Cl`: 3%.
Same read-out and setting: the result for `COc1ccc2cc(CN3CCC(C4CCN(Cc5ccc6cc(OC)ccc6c5)CC4)CC3)ccc2c1` reads 4%; that for `CC(=O)O/N=C/c1c2ccccc2cc2ccccc12`, 9%; that for `CC[C@@]1(OC(=O)CN(C)C)C(=O)OCc2c1cc1n(c2=O)Cc2cc3ccccc3nc2-1`, 90% (active).
Still for that read-out and setting: the result for `CCCCCCC(CCl)c1sc(-c2csc(CCNC(=O)OC(C)(C)C)n2)nc1C(=O)OC` (configuration not stated) reads 2%; that for `O=C1C(Br)=CC(Br)(Br)C=C1Br`, 98% (active).

Staying with this test, now noted: S. cerevisiae mgt1 mutant growth inhibition; at 100.0 µM; stronger effect = higher value.
As to `CNC(=O)OCc1c(COC(=O)NC)c(C)n(-c2ccc(Cl)c(Cl)c2)c1C`, the growth inhibition is 99% (active).
`O=C(O)/C=C\C(=O)NNc1ccc(Br)cc1`: the growth inhibition is 98% (active).
Consider `S=c1[nH]nc(Cc2ccccc2)c(=S)[nH]1`, for which the growth inhibition was 97% (active).
For the compound `COc1ccc2nc3cccc([N+](=O)[O-])c3c(NCCCO)c2c1`, the growth inhibition is 96% (active).
On to `CCN(CC)CCSc1c2ccccc2nc2cc(NCC(=O)Nc3ccccc3-c3ccccc3NC(=O)CNc3ccc4c(SCCN(CC)CC)c5ccccc5nc4c3)ccc12`, for which the growth inhibition was 97% (active).
As for `Cc1ccc(N(C=O)c2c([N+](=O)[O-])cc([N+](=O)[O-])c3c2=[N+]([O-])CN=3)cc1`, the growth inhibition is 98% (active).
On to `COc1ccc(C(=O)OCCc2ccccc2)cc1`, for which the growth inhibition was -4%.
As for `COc1ccc(C(=O)NCCN(C)C)c2nc3ccccc3cc12`, the growth inhibition was 67%.
The same measure, in the same setting: the result for `NCC(O)CSCc1ccc(Cl)cc1` (configuration not stated) reads 7%; that for `O=C(/C(=C/c1ccccc1)CBr)c1ccccc1`, 99% (active).
Turning to `O=C(Cc1ccccc1F)NC1=C(Cl)C(=O)c2ccccc2C1=O`, the growth inhibition is 14%.
The same measure, in the same setting: the result for `Cc1cccc(N2CCN(C(=O)/C(=C/c3ccccc3)NC(=O)c3ccccc3)CC2)c1` reads 54%; that for `c1cc(Nc2ccc3c(c2)OCO3)c2cc(C3CCCCC3)ccc2n1`, 85% (active).
Still for that read-out and setting: next, `COc1cc(NCCCCCNC(C)C)c2ncccc2c1Cl`: 33%; `COc1ccc2cc(CN3CCC(C4CCN(Cc5ccc6cc(OC)ccc6c5)CC4)CC3)ccc2c1`: 97% (active); `CC(=O)O/N=C/c1c2ccccc2cc2ccccc12`: 20%.
Regarding `CC[C@@]1(OC(=O)CN(C)C)C(=O)OCc2c1cc1n(c2=O)Cc2cc3ccccc3nc2-1`, the growth inhibition was 97% (active).
`CCCCCCC(CCl)c1sc(-c2csc(CCNC(=O)OC(C)(C)C)n2)nc1C(=O)OC` (configuration not stated): the growth inhibition was 98% (active).
`O=C1C(Br)=CC(Br)(Br)C=C1Br`: the growth inhibition was 99% (active).
